# Reference: PubChem BioAssay
# Unmarked numbers belong to inactive results. For some assays here: Results with a measured potency or affinity are listed apart. The source made the active and inactive calls. Unless noted, the rule behind the calls is not given here.
# Assays:
# [1] = antimalarial activity against Dd2 strain (AID 2302;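 active = growth inhibition above 50% at the single 2 µM test dose, taken to imply half-maximal potency below 2 µM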;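 note: 0% = DMSO untreated growth and 100% = chloroquine plus artemisinin killed control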); settings: P. falciparum Dd2 in RBCs, LDH growth readout, 72 h; at 2 µM; stronger effect = higher value
# [2] = HepG2 cytotoxicity, primary screen, cytotoxicity control for P. falciparum antimalarial project, cell-based, ATP luminescence (AID 2303;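 active = inhibition above 50%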;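 note: 0% = DMSO wells and 100% = digitonin-killed cells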); settings: HepG2 viability, 24-48 h, at 10 µM, stronger effect = higher value
# [3] = molecular target: L-lactate dehydrogenase (Plasmodium falciparum (isolate CDC / Honduras)) (UniProt Q27743); assay: PfLDH activity inhibition – cell lysate, 3D7 strain, counter-screen for P. falciparum growth inhibition project (AID 2304);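 note: 0% = vehicle and 100% = reference inhibitor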; settings: P. falciparum 3D7 crude extract, LDH APAD/NBT absorbance; at 2 µM; stronger effect = higher value
# L-lactate dehydrogenase (Plasmodium falciparum (isolate CDC / Honduras)), sequence (Q27743 whole entry, looked up): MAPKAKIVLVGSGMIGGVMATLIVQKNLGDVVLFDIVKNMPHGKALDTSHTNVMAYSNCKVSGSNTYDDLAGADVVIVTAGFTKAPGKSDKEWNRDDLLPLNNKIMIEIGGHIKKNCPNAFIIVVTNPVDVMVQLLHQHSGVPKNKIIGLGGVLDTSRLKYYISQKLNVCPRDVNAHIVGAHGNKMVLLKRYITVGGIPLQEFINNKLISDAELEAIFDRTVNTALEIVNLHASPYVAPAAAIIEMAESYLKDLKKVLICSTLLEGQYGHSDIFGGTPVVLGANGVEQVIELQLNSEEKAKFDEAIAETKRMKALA
# [4] = inhibition of 3D7 malaria parasite growth – strain 3D7 (AID 2306);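 note: 0% = DMSO wells and 100% = chloroquine plus artemisinin control wells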; settings: P. falciparum 3D7 erythrocytic growth, LDH absorbance, 72 h; at 2 µM; stronger effect = higher value
# [5] = molecular target: Calcium-dependent protein kinase 1 (Plasmodium falciparum (isolate 3D7)) (UniProt P62344); assay: PfCDPK1 kinase inhibitors, biochemical, TCAMS library (AID 1159585; cut-off not given, nearly all actives have IC50 up to about 0.98 µM;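 note: inhibitors leave more ATP so luminescence rises with inhibition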); settings: recombinant PfCDPK1, Kinase-Glo ATP depletion luminescence
# Calcium-dependent protein kinase 1 (Plasmodium falciparum (isolate 3D7)), sequence (P62344 whole entry, looked up): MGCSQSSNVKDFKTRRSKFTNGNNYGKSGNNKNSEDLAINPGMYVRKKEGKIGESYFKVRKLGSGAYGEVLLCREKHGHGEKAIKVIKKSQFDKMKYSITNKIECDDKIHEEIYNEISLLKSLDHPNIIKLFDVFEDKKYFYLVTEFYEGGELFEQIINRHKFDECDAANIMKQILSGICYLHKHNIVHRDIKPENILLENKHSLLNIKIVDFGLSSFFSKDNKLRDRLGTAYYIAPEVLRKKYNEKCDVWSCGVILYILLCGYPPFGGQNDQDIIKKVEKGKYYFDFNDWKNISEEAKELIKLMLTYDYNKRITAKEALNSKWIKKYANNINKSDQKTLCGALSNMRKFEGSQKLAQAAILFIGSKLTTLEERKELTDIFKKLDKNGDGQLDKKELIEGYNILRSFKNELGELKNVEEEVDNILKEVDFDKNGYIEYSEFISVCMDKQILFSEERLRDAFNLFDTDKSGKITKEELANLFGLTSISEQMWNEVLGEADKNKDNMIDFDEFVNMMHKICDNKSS
# [6] = molecular target: Plasmodium falciparum protein kinase 6 (PK6, PF3D7_1337100) (UniProt Q8IDW1); assay: PfPK6 kinase inhibitors, biochemical, TCAMS library (AID 1159586); settings: recombinant PfPK6, Kinase-Glo ATP depletion luminescence
# Plasmodium falciparum protein kinase 6 (PK6, PF3D7_1337100), sequence (Q8IDW1 1-305): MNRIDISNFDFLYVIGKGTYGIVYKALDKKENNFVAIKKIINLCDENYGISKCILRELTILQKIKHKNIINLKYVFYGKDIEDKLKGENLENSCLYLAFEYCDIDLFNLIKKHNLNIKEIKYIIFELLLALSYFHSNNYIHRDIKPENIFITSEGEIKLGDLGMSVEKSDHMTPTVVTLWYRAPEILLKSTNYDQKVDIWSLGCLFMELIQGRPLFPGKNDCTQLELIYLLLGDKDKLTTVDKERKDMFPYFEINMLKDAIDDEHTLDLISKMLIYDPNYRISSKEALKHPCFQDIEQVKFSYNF
# [7] = molecular target: Protein kinase 7 (PK7), Plasmodium falciparum 3D7 (PF3D7_0213400) (UniProt Q7YTF7); assay: inhibition of Plasmodium PK7 catalytic activity – biochemical, TCAMS antimalarial set, Kinase-Glo luminescence (AID 1159587); settings: recombinant PfPK7, Kinase-Glo ATP depletion luminescence
# Protein kinase 7 (PK7), Plasmodium falciparum 3D7 (PF3D7_0213400), sequence (Q7YTF7 1-343): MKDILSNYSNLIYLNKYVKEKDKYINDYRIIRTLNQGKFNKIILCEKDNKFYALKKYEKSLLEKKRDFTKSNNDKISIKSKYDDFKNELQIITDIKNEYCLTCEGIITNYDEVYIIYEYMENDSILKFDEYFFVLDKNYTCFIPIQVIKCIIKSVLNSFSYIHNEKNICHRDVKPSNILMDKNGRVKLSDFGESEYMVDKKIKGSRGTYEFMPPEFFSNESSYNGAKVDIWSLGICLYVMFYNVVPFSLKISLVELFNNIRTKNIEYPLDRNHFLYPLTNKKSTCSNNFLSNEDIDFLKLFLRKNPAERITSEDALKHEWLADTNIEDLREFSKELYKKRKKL
# [8] = molecular target: Calcium-dependent protein kinase 4 (Plasmodium falciparum (isolate 3D7)) (UniProt Q8IBS5); assay: PfCDPK4 kinase inhibitors, biochemical, TCAMS library (AID 1159588; cut-off not given, nearly all actives have IC50 up to about 0.91 µM); settings: recombinant PfCDPK4, Kinase-Glo ATP depletion luminescence
# Calcium-dependent protein kinase 4 (Plasmodium falciparum (isolate 3D7)), sequence (Q8IBS5 whole entry, looked up): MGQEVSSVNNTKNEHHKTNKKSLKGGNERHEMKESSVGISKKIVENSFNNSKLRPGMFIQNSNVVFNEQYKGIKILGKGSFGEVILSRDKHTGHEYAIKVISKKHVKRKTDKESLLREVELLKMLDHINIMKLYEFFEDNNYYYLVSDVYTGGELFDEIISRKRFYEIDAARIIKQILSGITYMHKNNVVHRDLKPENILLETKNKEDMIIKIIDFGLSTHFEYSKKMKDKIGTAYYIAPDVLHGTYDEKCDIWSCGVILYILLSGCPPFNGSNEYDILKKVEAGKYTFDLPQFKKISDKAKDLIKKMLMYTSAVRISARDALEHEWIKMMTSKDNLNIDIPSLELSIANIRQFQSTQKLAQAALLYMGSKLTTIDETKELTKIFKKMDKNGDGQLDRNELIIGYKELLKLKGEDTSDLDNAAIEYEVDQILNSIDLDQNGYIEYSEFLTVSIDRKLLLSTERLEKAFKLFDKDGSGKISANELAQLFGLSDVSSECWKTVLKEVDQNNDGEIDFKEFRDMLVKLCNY
SMILES,growth inhibition [1],inhibition [2],inhibition [3],growth inhibition [4],outcome [5],outcome [6],outcome [7],outcome [8]
O=C(Nc1ccc(OC2CCN(Cc3ccccc3)C2)c(Cl)c1)c1cccs1 (stereo unspecified),96% (active),13%,-2%,97% (active),inactive,inactive,inactive,inactive
OC1CCN(c2cc(-c3ccccn3)nc(-c3ccccn3)n2)CC1,97% (active),43%,-2%,83% (active),inactive,inactive,inactive,inactive
Cc1ccc(C)c(Cn2c(N3CCC(C(=O)NCc4cccs4)CC3)nc3ccccc32)c1,73% (active),-2%,-6%,89% (active),inactive,inactive,inactive,inactive
CN1CCC(C(=O)N(Cc2ccc(-c3ccc(CNCCc4ccc(S(C)(=O)=O)cc4)cn3)cc2)Cc2cccc(F)c2)CC1,90% (active),10%,-4%,98% (active),inactive,inactive,inactive,inactive
Cc1cccc(CNc2nc(C)cc(N[C@@H](Cc3ccccc3)C(=O)NCCOc3ccccc3)n2)c1,54% (active),28%,1%,93% (active),inactive,inactive,inactive,inactive
CC(C)(C)c1ccc(NC(=O)N[C@@H]2CCN(c3ccnc4ccccc34)C2)cc1,96% (active),23%,0%,102% (active),inactive,inactive,inactive,inactive
O=C(NCc1cccs1)[C@H](Cc1ccccc1)Nc1ccnc(NCCc2ccccc2)n1,59% (active),-1%,-2%,85% (active),inactive,inactive,inactive,inactive
Cc1ccc(O)cc1Nc1c(C(N)=O)cnc2ccc(-c3cncs3)cc12,99% (active),21%,3%,100% (active),inactive,inactive,inactive,inactive
CC(C)COc1ccc(Cl)cc1Cc1ccc(-c2nc3c(F)c(F)ccc3[nH]2)o1,85% (active),26%,-1%,94% (active),inactive,inactive,inactive,inactive
NCc1ccc(CNCc2cccc(-c3ccc(-c4nc5ccc(C(F)(F)F)cc5[nH]4)cc3)c2)cc1,90% (active),13%,-7%,98% (active),inactive,inactive,inactive,inactive
O=C1c2ccccc2-n2c1nc1ccccc1c2=O,80% (active),9%,4%,93% (active),inactive,inactive,inactive,inactive
COCCNCc1nc(-c2ccc3c(Nc4ccc(F)c(O)c4)ccnc3c2)cs1,99% (active),-7%,6%,101% (active),inactive,inactive,inactive,inactive
CCNCc1ccc(-c2cc3ncnc(Nc4ccc(OCc5cccc(F)c5)c(Cl)c4)c3s2)[nH]1,74% (active),22%,6%,103% (active),inactive,inactive,inactive,inactive
COc1ccccc1N1CCN(CCCCNC(=O)c2ccc(NC(=O)c3cc(Cl)cc(Cl)c3)cc2)CC1,75% (active),9%,2%,101% (active),inactive,inactive,inactive,inactive
CCc1c[nH]c2c(N3CCCC3=O)cc(C(=O)N[C@@H](Cc3ccccc3)[C@H](O)CNC(C)(C)c3cccc(C(F)(F)F)c3)cc12,99% (active),10%,1%,98% (active),inactive,inactive,inactive,inactive
Cc1cc(-c2ccc(CNCCc3cccs3)cc2)ccc1S(=O)(=O)NCc1ccccc1,-2%,28%,3%,94% (active),inactive,inactive,inactive,inactive
CN(C)CC1c2[nH]c3ccccc3c2CCN1C(=O)Nc1ccc(Cl)c(Cl)c1 (stereo unspecified),32%,99% (active),-6%,90% (active),inactive,inactive,inactive,inactive
COc1cccc2c(NCCNc3ccnc4c(OC)cccc34)ccnc12,86% (active),11%,0%,93% (active),inactive,inactive,inactive,inactive
COc1c(C)[nH]c(C)c(-c2ccc(Oc3cccc(C(F)(F)F)c3)cc2)c1=O,96% (active),40%,3%,98% (active),inactive,inactive,inactive,inactive

SMILES,growth inhibition [1],inhibition [2],inhibition [3],growth inhibition [4],outcome [5],outcome [6],outcome [7],outcome [8]
CCN1C(=O)N(CCC(C)C)C2(CCN(Cc3ccc(OC)cc3O)CC2)C1=O,77% (active),13%,4%,89% (active),inactive,inactive,inactive,inactive
COc1ccc(-c2ccc(NC(=O)c3cccc(Cl)c3)cc2)cc1CNC(C)C,88% (active),26%,1%,100% (active),inactive,inactive,inactive,inactive
CCOc1cc(C(=O)Nc2ccc3nc(N4CCN(C)CC4)cc(C)c3c2)cc(OCC)c1OCC,50% (active),14%,-1%,97% (active),inactive,inactive,inactive,inactive
CCc1c[nH]c2c(N3CCCCC3=O)cc(C(=O)N[C@@H](Cc3ccccc3)[C@H](O)CNCc3cccc(OC)c3)cc12,99% (active),8%,-1%,101% (active),inactive,inactive,inactive,inactive
CC(CO)(CO)NCc1cc2c3ccccc3c(CNC(C)(CO)CO)cc2c2ccccc12,98% (active),40%,3%,96% (active),inactive,inactive,inactive,inactive
Oc1[nH]c2ccccc2c1N=NC(=S)N1CCOCC1,75% (active),51% (active),6%,95% (active),inactive,inactive,inactive,inactive
CC1CCC2(CC1)N=C(N)N=C(N)N2OCCCCCCCCO (stereo unspecified),87% (active),2%,-4%,96% (active),inactive,inactive,inactive,inactive
CCNc1cc(C(=O)N[C@@H](Cc2ccccc2)[C@H](O)CNCc2cccc(OC)c2)c(OC)c(N2CCCCS2(=O)=O)c1,96% (active),11%,-8%,97% (active),inactive,inactive,inactive,inactive
OCc1c(Cl)cc(Cl)cc1CNCCCNc1nc2ccccc2[nH]1,2%,-6%,-2%,102% (active),inactive,inactive,inactive,inactive
COc1ccc2ncc(C#N)c(CCN3CCC(NCc4ccc5c(c4)OCCO5)CC3)c2c1,31%,12%,-4%,96% (active),inactive,inactive,inactive,inactive
Cc1cccc2[nH]c(-c3cccc(-c4cccc(NC(=O)CNC(=O)c5ccc(O)cc5)c4)c3)nc12,49%,9%,-1%,94% (active),inactive,inactive,inactive,inactive
CN(C)CCN(C)Cc1ccc(-c2ccc(NS(=O)(=O)c3cccc4cccnc34)cc2)cc1,16%,23%,-1%,93% (active),inactive,inactive,inactive,inactive
COc1cc(-c2nc(-c3ccccc3)c(-c3ccccc3)[nH]2)ccc1OCCN(C)C,100% (active),-8%,5%,101% (active),inactive,inactive,inactive,inactive
CCOC(=O)c1ccc(NC(=O)Nc2cccc(-c3ccc(-c4nc5ccc(C(F)(F)F)cc5[nH]4)cc3)c2)cc1,99% (active),62% (active),-4%,101% (active),inactive,inactive,inactive,inactive
COc1ccc2nccc([C@@H](O)CN3CCC(NCc4ccc(OC)c(NC(C)=O)c4)CC3)c2c1,0%,-5%,-4%,90% (active),inactive,inactive,inactive,inactive
CN(C)C(CNc1ncnc2cc(Cl)ccc12)Cc1ccccc1 (stereo unspecified),88% (active),13%,-4%,96% (active),inactive,inactive,inactive,inactive
CNCCNCc1ccc(-c2ccc(-c3nc4ccc(C(F)(F)F)cc4[nH]3)s2)cc1,100% (active),30%,-2%,99% (active),inactive,inactive,inactive,inactive
N#Cc1ccc2c(c1)CN(C1CCC(NC(=O)c3cc(-c4ccc(Cl)cc4)cs3)CC1)CCC2 (stereo unspecified),99% (active),36%,0%,101% (active),inactive,inactive,inactive,inactive
